HTR5A ag ctr = HTR5A agonism, opioid heterodimer counter-screen; HTR5A agonist assay, luminescence, cell-based; 340,000 tested, 0.61% active; AID 504692; activation, % at 9.3 µM; P47898; in the data active means activation mostly above about 9.5%, no sharp cut-off; inactive means mostly below about 7.6%;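 further: 0% = cells with vehicle only and 100% = reference agonist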
MOR-DOR ag = agonists of human mu-delta opioid receptor heterodimerization; P35372+P41143; cells, OPRM1-OPRD1 heterodimerization, luminescence; activation, % at 9.3 µM; 340,000 tested, 0.3% active; AID 504326; in the data active means activation above about 18%;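 further: 0% = vehicle-treated cells and 100% = reference agonist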
Target sequence (P35372 whole entry, looked up): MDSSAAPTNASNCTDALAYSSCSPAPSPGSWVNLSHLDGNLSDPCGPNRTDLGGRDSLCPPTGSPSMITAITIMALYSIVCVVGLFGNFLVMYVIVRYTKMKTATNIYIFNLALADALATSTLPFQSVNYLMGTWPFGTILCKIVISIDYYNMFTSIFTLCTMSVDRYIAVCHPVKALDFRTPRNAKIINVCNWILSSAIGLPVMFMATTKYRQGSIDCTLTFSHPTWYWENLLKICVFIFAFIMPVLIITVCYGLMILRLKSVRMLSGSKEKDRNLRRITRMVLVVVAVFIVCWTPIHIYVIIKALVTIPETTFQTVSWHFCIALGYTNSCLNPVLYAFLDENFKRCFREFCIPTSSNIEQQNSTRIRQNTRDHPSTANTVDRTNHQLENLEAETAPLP
Target sequence (P41143 whole entry, looked up): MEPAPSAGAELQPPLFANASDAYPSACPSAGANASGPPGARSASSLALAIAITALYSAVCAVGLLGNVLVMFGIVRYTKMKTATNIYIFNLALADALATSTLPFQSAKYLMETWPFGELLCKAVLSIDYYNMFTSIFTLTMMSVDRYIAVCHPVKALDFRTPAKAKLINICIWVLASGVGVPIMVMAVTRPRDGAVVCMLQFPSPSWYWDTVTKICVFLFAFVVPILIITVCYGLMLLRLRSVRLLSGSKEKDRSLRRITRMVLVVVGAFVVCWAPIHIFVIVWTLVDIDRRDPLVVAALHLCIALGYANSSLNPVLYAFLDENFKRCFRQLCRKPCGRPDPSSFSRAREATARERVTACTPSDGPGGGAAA
HTR5A inv ctr = counter-screen for OPRM1-OPRD1 inverse agonists: human HTR5A inverse agonism. P47898. HTR5A cell line, luminescence. inhibition, % at 9.3 µM. 340,000 tested, 0.083% active. AID 504634; in the data active means inhibition mostly above about 23%, no sharp cut-off; inactive means mostly below about 18%;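 further: 0% = cells with DMSO and 100% = no-cell wells with DMSO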
OPRM1-OPRD1 inv = inverse agonist of human OPRM1-OPRD1 heterodimerization | AID 504357 | 340,000 tested, 0.21% active | cell-based MOR-DOR heterodimer luminescence, inverse agonism | inhibition, % at 9.3 µM | P35372+P41143; in the data active means inhibition above about 22%, passing the limit was not always enough;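 further: 0% = cells with DMSO and 100% = wells without cells with DMSO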
The depositor's hits bear a star. Most compounds without a hit are left out; they make up all but 1.1% or so of the library.

What do the screens show for `CCC(CC)C(=O)c1c[nH]c(C(=O)NCc2cccs2)c1`?
HTR5A ag ctr: 3; MOR-DOR ag: -3; HTR5A inv ctr: 4; OPRM1-OPRD1 inv: 16

How did CCc1ccccc1S(=O)(=O)Cc1ccc(C(=O)NC(C)C)o1 do in these assays?
HTR5A ag ctr: 13*; MOR-DOR ag: -3; HTR5A inv ctr: -35; OPRM1-OPRD1 inv: 14

How did COCCC(=O)Nc1ccc2c(c1)CN(C(=O)CCSC)CC2 do in these assays?
HTR5A ag ctr: 5; MOR-DOR ag: -4; HTR5A inv ctr: -1; OPRM1-OPRD1 inv: 19

Results for COc1ccc2c(c1)[nH]c1c(Cl)ncnc12 ?
HTR5A ag ctr: 12*; MOR-DOR ag: 2; HTR5A inv ctr: 9; OPRM1-OPRD1 inv: -11

What do the screens show for `Cc1ccc(S(=O)(=O)c2c(C)nn(C(C)(C)C)c2OC(=O)c2ccco2)cc1`?
HTR5A ag ctr: 12*; MOR-DOR ag: -1; HTR5A inv ctr: -1; OPRM1-OPRD1 inv: 6

What do the screens show for `CCN1CCN(CCC(=O)Nc2cc(OC)cc(OC)c2)CC1`?
HTR5A ag ctr: 9.2*; MOR-DOR ag: -3; HTR5A inv ctr: -34; OPRM1-OPRD1 inv: 12

What do the screens show for `COC(=O)CN(C)C(=O)CC1C(=O)NCCN1CC(C)(C)C` (configuration not stated)?
HTR5A ag ctr: 13*; MOR-DOR ag: 1; HTR5A inv ctr: -14; OPRM1-OPRD1 inv: -10

How did Cc1cc(NC(=O)c2cc3cccc([N+](=O)[O-])c3[nH]2)ccc1F do in these assays?
HTR5A ag ctr: 12*; MOR-DOR ag: 6; HTR5A inv ctr: -36; OPRM1-OPRD1 inv: -30

What do the screens show for `O=C(O)c1cc(-c2ccc(N3CCOCC3)cc2)nn1-c1ccc(F)cc1`?
HTR5A ag ctr: 2; MOR-DOR ag: 0; HTR5A inv ctr: -6; OPRM1-OPRD1 inv: 1

Results for N#C/C(=C(/O)COC(=O)c1ccc(O)cc1)c1nc2ccccc2[nH]1 ?
HTR5A ag ctr: 3; MOR-DOR ag: -2; HTR5A inv ctr: -9; OPRM1-OPRD1 inv: 10

Results for O=C(OCC(=O)N1CCc2ccccc21)c1n[nH]c(=O)c2ccccc12 ?
HTR5A ag ctr: 13*; MOR-DOR ag: -3; HTR5A inv ctr: -66; OPRM1-OPRD1 inv: 14

How did COc1nc(OC)nc(N2CCC(NC(=O)C(Cc3ccc(C(C)C)cc3)NC(C)=O)CC2)n1 (configuration not stated) do in these assays?
HTR5A ag ctr: 11*; MOR-DOR ag: -2; HTR5A inv ctr: 20; OPRM1-OPRD1 inv: 11

How did COc1cc2sc(NC(=O)c3ccco3)nc2cc1Cl do in these assays?
HTR5A ag ctr: 9.9*; MOR-DOR ag: 3; HTR5A inv ctr: -39; OPRM1-OPRD1 inv: -13

What do the screens show for `COCCOC(=O)c1c(C)n(C)c2ccc(OC(=O)c3c(OC)cccc3OC)cc12`?
HTR5A ag ctr: 11*; MOR-DOR ag: -2; HTR5A inv ctr: -40; OPRM1-OPRD1 inv: 8

How did COc1ccc(/C=C/C(=O)OCC(=O)NCCNC(=O)COC(=O)/C=C/c2ccc(OC)cc2)cc1 do in these assays?
HTR5A ag ctr: 12*; MOR-DOR ag: 1; HTR5A inv ctr: -44; OPRM1-OPRD1 inv: -8

What do the screens show for `COc1ccc(-c2cc(Nc3ccccc3NC(=O)C(F)(F)F)n(CCC#N)n2)cc1`?
HTR5A ag ctr: 0; MOR-DOR ag: -1; HTR5A inv ctr: 29; OPRM1-OPRD1 inv: 3

How did CCOc1cc(CN2CCN(c3cccc(C(F)(F)F)c3)CC2)ccc1OC do in these assays?
HTR5A ag ctr: 6; MOR-DOR ag: 3; HTR5A inv ctr: -17; OPRM1-OPRD1 inv: -15

Results for COc1ccccc1OCCCOc1c(Cl)cc(C)cc1Cl ?
HTR5A ag ctr: 3; MOR-DOR ag: 1; HTR5A inv ctr: -8; OPRM1-OPRD1 inv: -6

What do the screens show for `O=C(CCN1C(=O)c2ccccc2C1=O)OCN1C(=O)c2ccccc2C1=O`?
HTR5A ag ctr: 2; MOR-DOR ag: -3; HTR5A inv ctr: -25; OPRM1-OPRD1 inv: 13

Results for O=C(OC1CCS(=O)(=O)c2sccc21)c1ccccc1 (configuration not stated) ?
HTR5A ag ctr: 0; MOR-DOR ag: -5; HTR5A inv ctr: 0; OPRM1-OPRD1 inv: 20

How did CC(=O)Nc1cccc(-c2csc(Nc3ccc(Cl)cn3)n2)c1 do in these assays?
HTR5A ag ctr: -1; MOR-DOR ag: -1; HTR5A inv ctr: 7; OPRM1-OPRD1 inv: 7

What do the screens show for `O=S(=O)(Cc1ccccc1)C1CCCCC1O` (configuration not stated)?
HTR5A ag ctr: 7; MOR-DOR ag: -3; HTR5A inv ctr: 17; OPRM1-OPRD1 inv: 15

How did Cc1c(CCOC(=O)CC23CC4CC(CC(C)(C4)C2)C3)sc[n+]1CC(=O)c1ccccc1 do in these assays?
HTR5A ag ctr: 13*; MOR-DOR ag: -3; HTR5A inv ctr: 4; OPRM1-OPRD1 inv: 15

What do the screens show for `CCOc1cc(CNCc2cccnc2)cc(Br)c1OCC(N)=O`?
HTR5A ag ctr: 10*; MOR-DOR ag: 0; HTR5A inv ctr: -37; OPRM1-OPRD1 inv: 0

What do the screens show for `CN(CCOCCOc1ccc(F)cc1)Cc1ccccc1`?
HTR5A ag ctr: 0; MOR-DOR ag: -2; HTR5A inv ctr: 0; OPRM1-OPRD1 inv: 8

What do the screens show for `FC(F)(F)c1cc(-c2ccccc2)nc2nc(N3CCOCC3)sc12`?
HTR5A ag ctr: 1; MOR-DOR ag: 6; HTR5A inv ctr: 7; OPRM1-OPRD1 inv: -28

Results for COc1cc(CNCCc2c[nH]c3ccccc23)ccc1OCc1ccccc1F ?
HTR5A ag ctr: -3; MOR-DOR ag: -1; HTR5A inv ctr: 2; OPRM1-OPRD1 inv: 6

Results for CCN(CC)CCCN(Cc1cc2cc3c(cc2[nH]c1=O)OCO3)C(=S)NC ?
HTR5A ag ctr: 11*; MOR-DOR ag: 1; HTR5A inv ctr: -40; OPRM1-OPRD1 inv: -5

What do the screens show for `C/C(=N\NC(=O)c1cccs1)c1ccc(C(=O)O)s1`?
HTR5A ag ctr: 5; MOR-DOR ag: -2; HTR5A inv ctr: -11; OPRM1-OPRD1 inv: 10

Results for Cc1ccc(OCCNC(=O)/C=C/c2ccc([N+](=O)[O-])cc2)cc1C ?
HTR5A ag ctr: 3; MOR-DOR ag: 3; HTR5A inv ctr: 7; OPRM1-OPRD1 inv: -18

How did COc1ccc(CCNS(=O)(=O)c2ccc3c(c2)NC(=O)CS3)cc1OC do in these assays?
HTR5A ag ctr: 11*; MOR-DOR ag: -2; HTR5A inv ctr: 0; OPRM1-OPRD1 inv: 10

What do the screens show for `CCOC(=O)C(=CNc1cc(C)nn1-c1ccc(Cl)cc1)C(=O)OCC`?
HTR5A ag ctr: 10*; MOR-DOR ag: 8; HTR5A inv ctr: -36; OPRM1-OPRD1 inv: -42

Compound activity: PubChem BioAssay, The Scripps Research Institute Molecular Screening Center
